Assay results from PubChem BioAssay AID540356 (Broad Institute, 2011).
About 360 (14%) of roughly 2,500 compounds were called active.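 The calls were made as follows: active = signal-lowering compounds whose fitted half-maximal concentration AC50 is no higher than ten times their top tested concentration; inconclusive = flat curve with 30 to 70% inhibition, or poor fit; inactive = flat within 30%, signal increase, or AC50 above limit.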 Only a sample is shown.

Assay: HRP/luminol detection interference without ALR, dose response, artefact control for ALR inhibitor project, biochemical, luminescence, no ALR or DTT, cherry-pick (AID 540356)
Conditions: HRP/H2O2 luminol luminescence counterscreen; series mostly up to 10 µM

Compound | AC50
Nc1ccc(-c2nc3ccccc3[nH]2)cc1 | inactive
COc1ccc2nc(-c3ccc(N)cc3)[nH]c2c1 | inactive
CN(C)c1ccc(CN(C(=O)c2ccccc2Br)C2CCS(=O)(=O)C2)cc1 (stereo unspecified) | inactive
O=C(C[n+]1ccccc1)N/N=C/c1ccc(O)cc1 | 6.56 µM (active)
O=C(Cc1ccccc1)NNc1c2ccccc2nc2ccccc12 | inactive
CN(C)c1ccc(C(=O)Nc2nc3c(s2)CCCC3)cc1 | inactive
COc1cc(/C=N/N2C(=O)C3C4C=CC(CC4)C3C2=O)ccc1O (stereo unspecified) | inactive
COc1ccc(C2CC(c3ccccc3)=NN2c2ccccc2)c(C(=O)O)c1OC (stereo unspecified) | inactive
Nc1ccc(-c2nc3ccc([N+](=O)[O-])cc3[nH]2)cc1 | inactive
COc1cccc(-c2noc(Cn3nc(C)c([N+](=O)[O-])c3C)n2)c1 | inactive
CC(C)c1ccc(NC2CCCN(C(=O)c3cscn3)C2)cc1 (stereo unspecified) | inactive
COc1ccc(N2CCN(CC(=O)Nc3ccc(C)c(C)c3)CC2)cc1 | inactive
NNc1nc2ccc(F)cc2s1 | inactive
C/C(=N\Nc1ccc(C(=O)O)cc1)c1ccc(Br)cc1 | inactive
Nc1cccc(C(=O)Nc2ccc3nc(-c4cccnc4)[nH]c3c2)c1 | inactive
COc1ccc(C(=O)N2CCCC(Nc3ccc(C)c(C)c3)C2)cc1 (stereo unspecified) | inactive
COc1ccc(CNc2cc(C)ccc2C)c(OC)c1OC | inactive
Nn1c(Nc2ccccc2)nc2sc3c(c2c1=O)CCCC3 | inactive
O=C(Nc1nc(-c2ccccc2)ns1)c1cccs1 | inactive
COc1cccc(/C=N/NC(=O)NC2CCCCC2)c1O | inactive
CC(NC(=O)C(=O)N1CCCCC1)C(c1cccs1)N1CCN(c2ccc(F)cc2)CC1 (stereo unspecified) | inactive

Compound | AC50
CCN(CC)c1ccc(/C=N/NC(=O)CC(C)C)cc1 | inactive
O=C1CC(=O)N(c2ccccc2)N1c1ccccc1 | inactive
COc1ccc(-c2cn[nH]c2N)c(OC)c1 | 7 µM (active)
O=C(O)c1cc(O)ccc1NC(=O)c1cccc2ccccc12 | inactive
S=c1[nH]nc(-c2cccc3ccccc23)n1-c1cccnc1 | inactive
Cc1ccc2nc(-c3cccc(N)c3)[nH]c2c1 | inactive
COc1cc(/C=N/Nc2ccccc2)ccc1O | inactive
NNC(=O)c1ccc(O)cc1O | inactive
CC(C)=NNc1nc(-c2ccccc2)cs1 | inactive
Cc1csc(/C(=N/OC(=O)c2ccco2)C(N)=O)n1 | inactive
CC(=O)NC(C)C(c1cccs1)N1CCN(c2ccccc2)CC1 (stereo unspecified) | inactive
O=C(CCc1ccccc1)N1CCN(c2ccc(F)cc2)CC1 | inactive
COc1ccc(NCC(=O)N/N=C/C2CCCCC2)cc1 | inactive
CC(=O)Nc1ccc(-c2csc(NNC(=O)c3ccccc3)n2)cc1 | inactive
Cc1cccc(N2CCN(C(=O)C3CCCN(S(=O)(=O)c4cnc[nH]4)C3)CC2C)c1 (stereo unspecified) | inactive
O=S(c1ccc2ccccc2c1)c1cnns1 (stereo unspecified) | inactive
C/C(=C\c1ccc(N)cc1)c1nc2ccccc2[nH]1 | 6.64 µM (active)
COc1cccc(/C=N/NC(=O)CNC(=O)c2ccncc2)c1O | inactive
Cc1cccc(/C=N/n2c(-c3ccccc3)n[nH]c2=S)c1O | inactive
COc1cc(/C=N/NC(=O)C2C3CCCCC32C)cc(Br)c1O (stereo unspecified) | inactive
O=[N+]([O-])c1ccc(CSC2=NCCN2)cc1 | inactive

Compound | AC50
CSCC[C@H](NC(=O)N1CCn2c1nc1ccccc12)C(=O)NC1CCCCC1 | inactive
COc1cc(/C=N/n2c(C)n[nH]c2=S)ccc1OCc1ccccc1 | inactive
O=c1cc(-c2ccccc2)[nH]c2[nH]n(-c3ccccc3)c(=O)c12 | inactive
Nc1ccc2oc(-c3cccs3)nc2c1 | inactive
Nc1ccc2nc[nH]c2c1 | inactive
O=C(O)CCc1ccc(-c2cccs2)n1NC(=O)c1cccs1 | inactive
Cc1[nH]c2ccccc2c1/C=N/NC(=O)Cc1cccs1 | inactive
COc1cccc(/C=N/n2c(-c3cc(C)[nH]n3)n[nH]c2=S)c1OC | inactive
COc1ccc(Cc2nc3ccccc3n2CC(=O)N/N=C/c2ccc(O)cc2)cc1OC | inactive
Cc1nnc2sc(SCc3cccc(Cl)c3)nn2c1=O | inactive
CCCCCC(=O)N/N=C/c1cc(Br)c(O)c(OC)c1 | inactive
COc1cc(/C=N/N2C(C)CCCC2C)cc(Br)c1O (stereo unspecified) | inactive
N#Cc1ccc(CSc2nnc(NC(=O)c3ccc(=O)[nH]c3)s2)cc1 | inactive
Nc1ccc2nc(NC(=O)C3CCCCC3)sc2c1 | inactive
CC(C)(C)c1ccc(-c2nc3cc(N)ccc3o2)cc1 | inactive
Cc1ccc(-c2n[nH]c(=S)n2/N=C/c2c(C)[nH]n(-c3ccccc3)c2=O)cc1 | inactive
CC(=O)Nc1ccc(N2C(=O)CSC2c2ccccc2[N+](=O)[O-])cc1 (stereo unspecified) | inactive
O=C(NCCN1CCCc2ccccc21)C1CCC(=O)N(CCc2ccccc2)C1 (stereo unspecified) | inactive
Oc1[nH]c2ccccc2c1C1=NCCCC1 | inactive
Nc1ccc2nc(COc3ccccc3)[nH]c2c1 | inactive
Nc1ccc(-c2nc3cc(N)ccc3o2)cc1 | inactive

Compound | AC50
COc1cc(CNc2ncc(-c3ccc(Cl)cc3)n2C)cc(OC)c1OC | inactive
Oc1ccc(/C=N/n2c(COc3ccccc3)n[nH]c2=S)cc1O | inactive
Cc1ccc(NC2CCCN(C(=O)CCc3scnc3C)C2)cc1C (stereo unspecified) | inactive
c1ccc(CNc2ncnc3sc4c(c23)CCCC4)nc1 | inactive
COc1cc(/C=N/N2CCCCC2)cc([N+](=O)[O-])c1O | inactive
Cc1cccc2nc(-c3cccnc3)c(Nc3ccccc3)n12 | inactive
CC(=O)c1ccc(S(=O)(=O)Nc2cccc(S(=O)(=O)NC3=NCCC3)c2)cc1 | inactive
CSCc1ccc(C(=O)NC(C)c2ccc(-n3ccnc3)cc2)cc1 (stereo unspecified) | inactive
O=C(NNc1ccc(O)cc1)c1ccc(Br)cc1 | 9.05 µM (active)
Nc1ccc2sc(N)nc2c1 | inactive
C/C(Cl)=C\Cn1c(Nc2ccccc2)nc2c1c(=O)n(C)c(=O)n2C | inactive
CN(C)c1ccc(NC(=O)CN2CCN(S(=O)(=O)c3cc(Cl)ccc3Cl)CC2)cc1 | inactive
Cc1ccc(C(=O)NCCSc2snnc2C)cc1 | inactive
Oc1ccc(-c2nc(-c3ccc(O)c(O)c3)cs2)cc1 | 6.17 µM (active)
Brc1ccc(CN2CCN(c3ccccc3)CC2)o1 | inactive
Cc1ccc(Nc2c(-c3ccccc3O)nc3ncccn23)cc1 | inactive
NNC(=O)c1cccc(COc2ccccc2Br)c1 | inactive
Cn1c(C2CCCCC2)nc2cc(N)ccc21 | inactive
